Measured values taken from publication PMC7862700, “An all-to-all approach to the identification of sequence-specific readers for epigenetic DNA modifications on cytosine”.

Key:
Assay in all cases: DAPPL (digital affinity profiling via proximity ligation, sequencing); 10 mM Tris-HCl pH 7.5, 50 mM NaCl, 1 mM DTT, 4% glycerol, room temperature, 30 min; GST-TFs on glutathione beads, 16-mer random dsDNA library, 0.1% formaldehyde crosslink after washing; high values mean tight binding
FLI1 = biological target: T1, FLI1 (Homo sapiens, UniProt Q01543 1-452); details: protein: recombinant; tags: N-terminal GST; dsDNA, one strand shown
T1 sequence: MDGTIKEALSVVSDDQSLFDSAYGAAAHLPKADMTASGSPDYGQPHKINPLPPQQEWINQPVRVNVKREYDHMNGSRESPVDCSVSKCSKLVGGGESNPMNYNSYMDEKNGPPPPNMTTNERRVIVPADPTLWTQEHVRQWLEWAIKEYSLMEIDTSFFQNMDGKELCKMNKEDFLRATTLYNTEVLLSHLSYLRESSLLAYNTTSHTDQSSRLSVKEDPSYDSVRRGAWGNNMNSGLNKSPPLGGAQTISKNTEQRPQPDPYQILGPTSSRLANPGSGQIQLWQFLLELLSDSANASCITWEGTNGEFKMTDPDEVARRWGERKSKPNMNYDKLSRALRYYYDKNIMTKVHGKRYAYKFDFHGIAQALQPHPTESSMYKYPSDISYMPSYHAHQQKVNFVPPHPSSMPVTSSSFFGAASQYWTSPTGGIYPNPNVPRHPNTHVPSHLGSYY
Summary of the method: (§1)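 Yeast served to express human transcription factors as GST fusions, which were then captured on glutathione beads and labelled with DNA barcodes. Pooled with a tag-only sample, they were incubated with 200 nmole of a 16-mer random double-stranded DNA library for 30 min at room temperature in Tris/NaCl/DTT/glycerol buffer, washed, crosslinked with 0.1% formaldehyde, ligated by proximity, amplified by PCR and sequenced. Dividing each hexamer's read frequency for a factor by its frequency for the tag-only sample gives the binding signal.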

ELK1 = biological target: T2, ELK1 (Homo sapiens, UniProt P19419 1-428); details: protein: recombinant; tags: N-terminal GST; dsDNA, one strand shown
T2 sequence: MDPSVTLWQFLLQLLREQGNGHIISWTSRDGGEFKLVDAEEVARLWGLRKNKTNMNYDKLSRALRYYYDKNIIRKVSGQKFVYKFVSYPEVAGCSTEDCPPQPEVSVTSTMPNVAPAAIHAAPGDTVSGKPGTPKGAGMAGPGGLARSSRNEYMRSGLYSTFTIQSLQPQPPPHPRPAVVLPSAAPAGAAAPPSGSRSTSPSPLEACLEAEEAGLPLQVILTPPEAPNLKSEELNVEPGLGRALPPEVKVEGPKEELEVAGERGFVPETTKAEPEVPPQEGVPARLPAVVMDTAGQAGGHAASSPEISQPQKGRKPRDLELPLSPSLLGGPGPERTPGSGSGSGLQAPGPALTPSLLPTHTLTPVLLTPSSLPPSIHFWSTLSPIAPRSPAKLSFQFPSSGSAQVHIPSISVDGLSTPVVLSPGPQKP
Summary of the method: as §1

GABPA = biological target: T3, GABPA (Homo sapiens, UniProt Q06546 1-454); details: protein: recombinant; tags: N-terminal GST; dsDNA, one strand shown
T3 sequence: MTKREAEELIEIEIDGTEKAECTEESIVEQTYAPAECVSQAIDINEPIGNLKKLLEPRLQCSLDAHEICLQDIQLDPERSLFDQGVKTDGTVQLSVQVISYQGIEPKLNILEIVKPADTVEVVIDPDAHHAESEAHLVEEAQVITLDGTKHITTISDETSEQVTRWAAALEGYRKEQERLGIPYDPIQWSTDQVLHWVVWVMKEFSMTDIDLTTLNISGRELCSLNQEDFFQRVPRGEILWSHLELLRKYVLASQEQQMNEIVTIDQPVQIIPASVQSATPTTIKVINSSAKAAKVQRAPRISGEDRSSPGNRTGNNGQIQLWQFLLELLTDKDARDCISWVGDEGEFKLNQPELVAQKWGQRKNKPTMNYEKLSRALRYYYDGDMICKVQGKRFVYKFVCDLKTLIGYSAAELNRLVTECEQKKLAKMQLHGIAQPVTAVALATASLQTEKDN
Summary of the method: as §1

ERG = biological target: T4, ERG (Homo sapiens, UniProt P11308 1-479); details: protein: recombinant; tags: N-terminal GST; dsDNA, one strand shown
T4 sequence: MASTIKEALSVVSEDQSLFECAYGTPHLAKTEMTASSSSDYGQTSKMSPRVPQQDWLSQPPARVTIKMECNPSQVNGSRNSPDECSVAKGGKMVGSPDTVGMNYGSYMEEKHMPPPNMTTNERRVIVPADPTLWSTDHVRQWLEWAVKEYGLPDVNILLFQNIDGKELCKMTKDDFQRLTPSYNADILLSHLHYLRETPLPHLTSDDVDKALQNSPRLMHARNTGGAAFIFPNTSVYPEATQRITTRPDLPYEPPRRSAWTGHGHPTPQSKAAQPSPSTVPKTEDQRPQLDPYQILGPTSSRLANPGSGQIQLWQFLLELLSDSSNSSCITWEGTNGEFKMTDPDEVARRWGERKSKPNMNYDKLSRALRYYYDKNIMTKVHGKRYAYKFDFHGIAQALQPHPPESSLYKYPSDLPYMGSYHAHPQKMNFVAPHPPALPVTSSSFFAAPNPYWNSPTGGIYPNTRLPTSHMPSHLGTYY
Summary of the method: as §1

ELF1 = ELF1 (Homo sapiens, UniProt P32519 1-619); details: protein: recombinant; tags: N-terminal GST; dsDNA, one strand shown
Sequence of ELF1 (P32519 whole entry): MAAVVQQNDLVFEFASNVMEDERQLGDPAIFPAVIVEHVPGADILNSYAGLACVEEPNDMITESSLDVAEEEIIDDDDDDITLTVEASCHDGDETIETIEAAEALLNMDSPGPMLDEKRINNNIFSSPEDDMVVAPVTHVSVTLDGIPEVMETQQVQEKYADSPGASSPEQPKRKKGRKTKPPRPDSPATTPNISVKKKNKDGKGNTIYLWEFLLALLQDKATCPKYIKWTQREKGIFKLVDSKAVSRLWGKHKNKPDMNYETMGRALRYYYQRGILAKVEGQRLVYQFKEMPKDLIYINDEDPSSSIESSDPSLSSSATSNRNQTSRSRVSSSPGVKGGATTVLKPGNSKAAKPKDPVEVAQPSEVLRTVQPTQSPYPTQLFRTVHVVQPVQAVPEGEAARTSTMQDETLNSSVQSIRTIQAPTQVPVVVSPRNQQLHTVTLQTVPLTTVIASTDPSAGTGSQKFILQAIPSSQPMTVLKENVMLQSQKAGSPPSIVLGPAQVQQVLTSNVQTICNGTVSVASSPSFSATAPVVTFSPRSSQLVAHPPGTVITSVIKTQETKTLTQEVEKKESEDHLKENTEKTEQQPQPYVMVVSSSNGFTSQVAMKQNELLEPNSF
Summary of the method: as §1

EHF = biological target: T5, EHF (Homo sapiens, UniProt Q9NZC4 1-300); details: protein: recombinant; tags: N-terminal GST; dsDNA, one strand shown
T5 sequence: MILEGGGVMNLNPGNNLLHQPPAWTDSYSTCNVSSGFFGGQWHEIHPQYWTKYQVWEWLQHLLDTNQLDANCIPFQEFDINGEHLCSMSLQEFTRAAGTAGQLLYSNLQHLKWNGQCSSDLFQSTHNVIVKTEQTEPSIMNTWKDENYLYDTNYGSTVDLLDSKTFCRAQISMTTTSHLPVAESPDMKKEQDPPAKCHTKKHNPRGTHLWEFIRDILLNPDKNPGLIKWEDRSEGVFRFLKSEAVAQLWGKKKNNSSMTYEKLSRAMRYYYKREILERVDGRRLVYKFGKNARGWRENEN
Summary of the method: as §1

SPI1 = SPI1 (Homo sapiens, UniProt P17947 1-270); details: protein: recombinant; tags: N-terminal GST; dsDNA, one strand shown
Summary of the method: as §1

SPIB = SPIB (Homo sapiens, UniProt Q01892 1-262); details: protein: recombinant; tags: N-terminal GST; dsDNA, one strand shown
Sequence of SPIB (Q01892 whole entry): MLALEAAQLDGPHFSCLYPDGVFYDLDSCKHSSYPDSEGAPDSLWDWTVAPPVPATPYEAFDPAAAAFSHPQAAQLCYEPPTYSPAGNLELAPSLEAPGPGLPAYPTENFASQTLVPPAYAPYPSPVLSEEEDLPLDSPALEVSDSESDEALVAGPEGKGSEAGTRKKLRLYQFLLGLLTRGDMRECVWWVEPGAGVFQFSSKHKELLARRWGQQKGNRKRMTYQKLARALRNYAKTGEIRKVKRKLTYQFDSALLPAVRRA
Summary of the method: as §1

ELK3 = biological target: T6, ELK3 (Homo sapiens, UniProt P41970 1-407); details: protein: recombinant; tags: N-terminal GST; dsDNA, one strand shown
T6 sequence: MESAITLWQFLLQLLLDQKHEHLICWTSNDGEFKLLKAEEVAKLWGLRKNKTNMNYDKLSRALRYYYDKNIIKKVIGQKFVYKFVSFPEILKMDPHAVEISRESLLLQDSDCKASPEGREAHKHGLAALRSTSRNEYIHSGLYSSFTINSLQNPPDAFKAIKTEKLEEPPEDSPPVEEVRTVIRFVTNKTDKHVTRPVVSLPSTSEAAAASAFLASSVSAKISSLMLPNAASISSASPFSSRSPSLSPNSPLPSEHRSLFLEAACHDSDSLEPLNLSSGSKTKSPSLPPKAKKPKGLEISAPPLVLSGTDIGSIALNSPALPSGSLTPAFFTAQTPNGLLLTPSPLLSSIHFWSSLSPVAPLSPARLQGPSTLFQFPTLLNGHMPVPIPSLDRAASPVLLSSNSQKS
Summary of the method: as §1

FEV = biological target: T7, FEV (Homo sapiens, UniProt Q99581 1-238); details: protein: recombinant; tags: N-terminal GST; dsDNA, one strand shown
T7 sequence: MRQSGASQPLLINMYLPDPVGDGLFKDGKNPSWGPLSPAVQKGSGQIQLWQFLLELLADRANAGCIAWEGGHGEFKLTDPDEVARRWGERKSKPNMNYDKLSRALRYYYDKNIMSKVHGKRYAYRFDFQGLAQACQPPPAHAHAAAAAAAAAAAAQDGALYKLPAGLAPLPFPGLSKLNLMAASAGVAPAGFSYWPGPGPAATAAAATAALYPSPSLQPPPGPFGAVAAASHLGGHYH
Summary of the method: as §1

ETV5 = ETV5 (Homo sapiens, UniProt P41161 1-510); details: protein: recombinant; tags: N-terminal GST; dsDNA, one strand shown
Sequence of ETV5 (P41161 whole entry): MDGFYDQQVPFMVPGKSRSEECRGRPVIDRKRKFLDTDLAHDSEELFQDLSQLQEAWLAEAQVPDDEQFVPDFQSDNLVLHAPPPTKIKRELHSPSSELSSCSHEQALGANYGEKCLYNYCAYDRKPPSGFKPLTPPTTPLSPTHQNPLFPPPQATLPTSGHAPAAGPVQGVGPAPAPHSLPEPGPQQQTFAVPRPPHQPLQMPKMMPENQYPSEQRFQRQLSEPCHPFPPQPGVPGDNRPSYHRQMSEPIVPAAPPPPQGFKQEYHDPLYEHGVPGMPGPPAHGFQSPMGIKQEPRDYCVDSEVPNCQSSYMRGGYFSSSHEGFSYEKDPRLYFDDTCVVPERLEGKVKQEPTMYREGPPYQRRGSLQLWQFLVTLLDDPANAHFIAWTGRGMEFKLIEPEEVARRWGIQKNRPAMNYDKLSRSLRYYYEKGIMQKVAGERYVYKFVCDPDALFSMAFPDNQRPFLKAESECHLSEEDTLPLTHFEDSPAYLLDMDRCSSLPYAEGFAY
Summary of the method: as §1

HSF1 = HSF1 (Homo sapiens, UniProt Q00613 1-529); details: protein: recombinant; tags: N-terminal GST; chain copies: 3; dsDNA, one strand shown
Sequence of HSF1 (Q00613 whole entry): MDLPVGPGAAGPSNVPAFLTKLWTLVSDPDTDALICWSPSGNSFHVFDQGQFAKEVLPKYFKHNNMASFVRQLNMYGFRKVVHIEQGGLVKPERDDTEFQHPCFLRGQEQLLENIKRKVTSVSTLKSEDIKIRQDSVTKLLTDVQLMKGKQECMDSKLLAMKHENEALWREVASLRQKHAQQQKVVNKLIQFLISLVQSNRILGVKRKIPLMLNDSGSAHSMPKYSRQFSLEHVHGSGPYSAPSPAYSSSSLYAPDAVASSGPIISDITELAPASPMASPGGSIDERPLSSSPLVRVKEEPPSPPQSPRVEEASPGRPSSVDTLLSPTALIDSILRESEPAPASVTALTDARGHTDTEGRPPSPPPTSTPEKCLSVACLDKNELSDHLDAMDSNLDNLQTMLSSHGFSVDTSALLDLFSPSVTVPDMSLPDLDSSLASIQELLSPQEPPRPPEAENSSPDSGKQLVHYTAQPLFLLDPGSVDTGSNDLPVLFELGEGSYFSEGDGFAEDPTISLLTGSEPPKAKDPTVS
Summary of the method: as §1

SPIC = biological target: T8, SPIC (Homo sapiens, UniProt Q8N5J4 1-248); details: protein: recombinant; tags: N-terminal GST; dsDNA, one strand shown
T8 sequence: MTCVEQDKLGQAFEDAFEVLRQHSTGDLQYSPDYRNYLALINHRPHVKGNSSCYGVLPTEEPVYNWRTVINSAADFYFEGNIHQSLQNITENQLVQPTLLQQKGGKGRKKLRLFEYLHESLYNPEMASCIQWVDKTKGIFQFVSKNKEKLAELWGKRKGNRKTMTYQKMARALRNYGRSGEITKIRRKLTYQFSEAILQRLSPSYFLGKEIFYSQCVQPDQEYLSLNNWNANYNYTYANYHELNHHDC
Summary of the method: as §1

ELF4 = ELF4 (Homo sapiens, UniProt Q99607 1-663); details: protein: recombinant; tags: N-terminal GST; dsDNA, one strand shown
Sequence of ELF4 (Q99607 whole entry): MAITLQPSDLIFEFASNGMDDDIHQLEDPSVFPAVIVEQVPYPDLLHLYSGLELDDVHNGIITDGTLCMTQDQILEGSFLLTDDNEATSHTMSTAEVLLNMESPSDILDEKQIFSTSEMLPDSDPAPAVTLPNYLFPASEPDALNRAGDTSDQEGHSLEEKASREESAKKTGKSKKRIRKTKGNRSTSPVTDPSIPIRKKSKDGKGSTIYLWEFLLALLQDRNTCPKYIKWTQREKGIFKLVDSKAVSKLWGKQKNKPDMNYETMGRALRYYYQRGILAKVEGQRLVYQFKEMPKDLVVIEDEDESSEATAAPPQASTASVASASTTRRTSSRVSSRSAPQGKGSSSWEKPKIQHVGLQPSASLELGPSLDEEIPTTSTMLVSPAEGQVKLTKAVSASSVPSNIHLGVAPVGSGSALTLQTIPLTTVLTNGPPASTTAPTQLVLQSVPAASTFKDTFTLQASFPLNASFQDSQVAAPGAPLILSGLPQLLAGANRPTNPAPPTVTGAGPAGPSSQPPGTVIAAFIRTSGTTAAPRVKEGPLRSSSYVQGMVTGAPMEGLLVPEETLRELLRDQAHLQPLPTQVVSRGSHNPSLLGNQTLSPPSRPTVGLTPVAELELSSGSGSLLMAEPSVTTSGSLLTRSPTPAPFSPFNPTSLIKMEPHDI
Summary of the method: as §1

ELK4 = biological target: T9, ELK4 (Homo sapiens, UniProt P28324-2 1-405); details: protein: recombinant; tags: N-terminal GST; dsDNA, one strand shown
T9 sequence: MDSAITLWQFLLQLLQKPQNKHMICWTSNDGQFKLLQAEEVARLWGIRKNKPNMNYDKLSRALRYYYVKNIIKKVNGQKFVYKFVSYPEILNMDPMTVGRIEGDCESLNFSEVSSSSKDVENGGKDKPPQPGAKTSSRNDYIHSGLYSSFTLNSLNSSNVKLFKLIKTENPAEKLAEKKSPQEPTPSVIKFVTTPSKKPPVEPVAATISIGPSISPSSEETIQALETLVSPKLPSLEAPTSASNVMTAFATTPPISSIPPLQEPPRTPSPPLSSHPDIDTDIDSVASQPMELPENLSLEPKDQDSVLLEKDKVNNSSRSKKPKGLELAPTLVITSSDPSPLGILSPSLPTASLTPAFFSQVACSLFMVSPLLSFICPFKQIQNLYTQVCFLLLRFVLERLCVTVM
Summary of the method: as §1

ETV2 = biological target: T10, ETV2 (Homo sapiens, UniProt O00321 1-342); details: protein: recombinant; tags: N-terminal GST; dsDNA, one strand shown
T10 sequence: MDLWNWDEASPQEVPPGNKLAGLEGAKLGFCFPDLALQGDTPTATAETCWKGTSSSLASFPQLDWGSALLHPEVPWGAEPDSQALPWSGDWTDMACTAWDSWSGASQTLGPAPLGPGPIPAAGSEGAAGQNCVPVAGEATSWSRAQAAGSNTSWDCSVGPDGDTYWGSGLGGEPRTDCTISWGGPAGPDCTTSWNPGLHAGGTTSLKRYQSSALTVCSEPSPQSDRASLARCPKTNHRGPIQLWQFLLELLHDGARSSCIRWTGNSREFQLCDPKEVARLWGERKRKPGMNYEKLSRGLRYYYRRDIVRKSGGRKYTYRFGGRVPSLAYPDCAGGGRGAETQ
Summary of the method: as §1

ELF3 = biological target: T11, ELF3 (Homo sapiens, UniProt P78545 1-371); details: protein: recombinant; tags: N-terminal GST; dsDNA, one strand shown
T11 sequence: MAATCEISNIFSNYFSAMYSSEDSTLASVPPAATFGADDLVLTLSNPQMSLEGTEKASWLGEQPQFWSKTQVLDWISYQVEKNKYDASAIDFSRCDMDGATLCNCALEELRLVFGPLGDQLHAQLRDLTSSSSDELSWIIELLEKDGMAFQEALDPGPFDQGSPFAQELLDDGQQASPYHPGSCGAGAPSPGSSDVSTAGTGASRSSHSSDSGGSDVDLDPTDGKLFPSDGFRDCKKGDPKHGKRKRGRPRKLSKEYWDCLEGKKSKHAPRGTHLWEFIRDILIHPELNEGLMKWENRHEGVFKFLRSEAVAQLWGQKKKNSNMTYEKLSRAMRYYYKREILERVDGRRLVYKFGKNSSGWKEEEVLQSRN
Summary of the method: as §1

CRX = CRX (Homo sapiens, UniProt O43186 1-299); details: protein: recombinant; tags: N-terminal GST; dsDNA, one strand shown
Sequence of CRX (O43186 whole entry): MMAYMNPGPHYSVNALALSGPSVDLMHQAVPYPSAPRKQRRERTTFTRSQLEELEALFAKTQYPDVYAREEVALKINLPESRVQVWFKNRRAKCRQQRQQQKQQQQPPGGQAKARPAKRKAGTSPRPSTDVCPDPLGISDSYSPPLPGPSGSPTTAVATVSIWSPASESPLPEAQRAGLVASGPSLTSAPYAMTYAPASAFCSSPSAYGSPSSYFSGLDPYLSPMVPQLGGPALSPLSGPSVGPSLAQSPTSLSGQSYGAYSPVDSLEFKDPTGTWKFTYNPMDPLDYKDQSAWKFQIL
Summary of the method: as §1

ETV1 = ETV1 (Homo sapiens, UniProt P50549 1-477); details: protein: recombinant; tags: N-terminal GST; dsDNA, one strand shown
Sequence of ETV1 (P50549 whole entry): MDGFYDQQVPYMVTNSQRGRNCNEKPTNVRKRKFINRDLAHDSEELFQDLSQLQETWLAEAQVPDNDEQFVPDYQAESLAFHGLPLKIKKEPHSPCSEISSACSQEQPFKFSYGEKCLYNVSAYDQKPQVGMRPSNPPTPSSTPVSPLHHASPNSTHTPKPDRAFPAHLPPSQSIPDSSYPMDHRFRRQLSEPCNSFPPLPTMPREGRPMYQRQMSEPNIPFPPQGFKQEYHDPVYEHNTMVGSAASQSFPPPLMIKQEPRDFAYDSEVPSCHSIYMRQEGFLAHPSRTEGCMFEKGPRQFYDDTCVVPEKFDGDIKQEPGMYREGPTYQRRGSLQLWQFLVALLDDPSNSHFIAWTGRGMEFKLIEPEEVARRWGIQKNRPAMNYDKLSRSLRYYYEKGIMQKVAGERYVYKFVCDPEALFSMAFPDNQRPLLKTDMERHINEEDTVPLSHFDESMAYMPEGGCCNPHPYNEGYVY
Summary of the method: as §1

Sequence: TCACTC
- binding signal (FLI1): 1.16 fold enrichment (6-mer frequency, TF over GST control)
- binding signal (ELK1): 1.19 fold enrichment (6-mer frequency, TF over GST control)
- binding signal (GABPA): 1.28 fold enrichment (6-mer frequency, TF over GST control)
- binding signal (ERG): 1.18 fold enrichment (6-mer frequency, TF over GST control)
- binding signal (ELF1): 1.34 fold enrichment (6-mer frequency, TF over GST control)
- binding signal (EHF): 1.27 fold enrichment (6-mer frequency, TF over GST control)
- binding signal (SPI1): 1.21 fold enrichment (6-mer frequency, TF over GST control)
- binding signal (SPIB): 1.26 fold enrichment (6-mer frequency, TF over GST control)
- binding signal (ELK3): 1.18 fold enrichment (6-mer frequency, TF over GST control)
- binding signal (FEV): 1.23 fold enrichment (6-mer frequency, TF over GST control)
- binding signal (ETV5): 1.19 fold enrichment (6-mer frequency, TF over GST control)
- binding signal (HSF1): 1.11 fold enrichment (6-mer frequency, TF over GST control)
- binding signal (SPIC): 1.3 fold enrichment (6-mer frequency, TF over GST control)
- binding signal (ELF4): 1.24 fold enrichment (6-mer frequency, TF over GST control)
- binding signal (ELK4): 1.34 fold enrichment (6-mer frequency, TF over GST control)
- binding signal (ETV2): 1.35 fold enrichment (6-mer frequency, TF over GST control)
- binding signal (ELF3): 1.26 fold enrichment (6-mer frequency, TF over GST control)
- binding signal (CRX): 1.05 fold enrichment (6-mer frequency, TF over GST control)
- binding signal (ETV1): 1.18 fold enrichment (6-mer frequency, TF over GST control)
